Each structure is given as a SMILES string. Inconclusive results are not listed. Entries that show only a call come without a potency. Values without a mark were called inactive. Activity calls are given as the source filed them. Calls follow the shape of the full dose curve; tested in HEK293 reporter line.

The assay can be described thus: qHTS for Inhibitors of the Functional Ribonucleoprotein Complex (vRNP) of Lassa (LASV) Arenavirus: LASV Primary Screen - GLuc reporter signal (AID 1347082). Also: nearly all actives have a fitted effect of over 60% in size. Particulars: LASV minigenome vRNP, Gaussia luciferase reporter; series mostly up to 57.5 µM. On the technique in general: In qHTS, concentration-response curves come from the screen itself.
Consider `Nc1c(CC(=O)O)cccc1C(=O)c1ccc(Br)cc1`, for which the Potency result was “inactive”. With `O=C(O)c1cn(C2CC2)c2cc(Cl)c(F)cc2c1=O`, the Potency entry is “inactive”. Same read-out and setting: the value for `CN(C)CCC(c1ccccc1)c1ccccn1` (centres undefined) was “inactive”; that for `CCN(CCCc1ccccc1)CCCc1ccccc1` was “inactive”; that for `C[C@@H]1C[C@H]2[C@@H]3CCC4=CC(=O)C=C[C@]4(C)[C@@]3(F)[C@@H](O)C[C@]2(C)[C@H]1C(=O)CO` was “inactive”. On the same count and under the same terms, the value for `CC1=C(C)C(=O)C(C(CCCCCC(=O)O)c2ccccc2)=C(C)C1=O` (centres undefined) was “inactive”; that for `CCN(CC)C(=O)N1CCN(C)CC1` was “inactive”. With `C#C[C@]1(O)CC[C@H]2[C@@H]3CCC4=CC(=O)CC[C@@H]4[C@H]3CC[C@@]21C`, the Potency entry was “inactive”. On the same count and under the same terms, the value for `C/C(=C(/OCCOc1ccc(Cl)cc1)c1ccc(Cl)cc1Cl)n1ccnc1` was “inactive”; that for `C[C@]12C=CC(=O)C=C1CC[C@H]1[C@@H]3C[C@@H](O)[C@](O)(C(=O)CO)[C@@]3(C)C[C@H](O)[C@@]12F` was “inactive”; that for `C[C@@]12CCC[C@H]1[C@@H]1CC[C@H]3C[C@@H](O)CC[C@]3(C)[C@H]1CC2` was “inactive”. The same measure, in the same setting: the result for `Cc1c(F)cc2c(=O)c(C(=O)O)cn3c2c1CCC3C` (centres undefined) reads “inactive”; that for `O=c1[nH]c2ccccc2c(=O)n1CCCl`, “inactive”.

In the case of `OC[C@H]1O[C@@H](OCCc2ccc(O)cc2)[C@H](O)[C@@H](O)[C@H]1O`, the Potency result is “inactive”.

On to `COC(=O)c1cc(S(N)(=O)=O)ccc1OC`, for which the Potency result was “inactive”. With `O=C(NCCCN1CCOCC1)c1ccc(Cl)cc1`, the Potency result is “inactive”.

In the case of `CC(C)N=C(N)/N=C(\N)Nc1ccc(Cl)cc1`, the Potency entry was “inactive”.

Consider `CC(=O)OCC(=O)[C@@]12N=C(C)O[C@@H]1C[C@H]1[C@@H]3CCC4=CC(=O)C=C[C@]4(C)[C@H]3[C@@H](O)C[C@@]12C`, for which the Potency result is “inactive”. For `CCCCN(CCN(CCCC)C(=O)N1CCOCC1)C(=O)N1CCOCC1`, the Potency entry is “inactive”.

Consider `CC(=O)[C@@]1(O)CC[C@H]2[C@@H]3CCC4=CC(=O)CC[C@]4(C)[C@H]3CC[C@@]21C`, for which the Potency result is “inactive”. Still for that read-out and setting: the value for `O=C(c1cc(O)c(O)c(O)c1)c1ccc(O)c(O)c1O` was “inactive”; that for `C[C@H]1COc2c(C3(N)CC3)c(F)cc3c(=O)c(C(=O)O)cn1c23` was “inactive”. Regarding `CC(Cc1cccc(C(F)(F)F)c1)NCCOC(=O)c1ccccc1` (centres undefined), the Potency entry is “inactive”. Same read-out and setting: the value for `CCCCC(=O)O[C@]1(C(=O)CO)[C@@H](C)C[C@H]2[C@@H]3CCC4=CC(=O)C=C[C@]4(C)[C@@]3(F)[C@@H](O)C[C@@]21C` was “inactive”; that for `CN(C)[C@@H]1C(=O)C(C(=O)NCN2CCCC2)=C(O)[C@@]2(O)C(=O)C3=C(O)c4c(O)cccc4[C@@](C)(O)C3C[C@@H]12` (some centres undefined) was “inactive”. Same read-out and setting: the result for `O=c1[nH]sc2cc(Cl)ccc12` reads “inactive”; that for `Cc1cc(C(C)(C)C)cc(C)c1CC1=NCCN1`, “inactive”; that for `N[C@H](C(=O)O)[C@@H](O)c1ccc(O)c(O)c1`, “inactive”. As for `N[C@@H](CSSC[C@H](N)C(=O)O)C(=O)O`, the activity change, negative = inhibition was -0.506% [at 0.757 µM]. For the molecule `CC(C)(C)CC(C)(C)c1ccc(O)c(Cc2ccc(Cl)cc2Cl)c1`, the Potency result is “inactive”. As to `CC(C)CCCC(C)N` (centres undefined), the Potency entry was “inactive”. Regarding `Cc1ccc(CCn2c3c(c4cc(Cl)ccc42)CN(C)CC3)cn1`, the Potency result is “inactive”. On the same count and under the same terms, the value for `CC(C)NC(=O)c1ccc(C=O)cc1` was “inactive”. Still for that read-out and setting: the value for `CNC1CCCN(c2c(F)cc3c(=O)c(C(=O)O)cn(C4CC4)c3c2OC)C1` (centres undefined) was “inactive”. As for `CC(=O)OCC(=O)[C@@]1(O)CCC2C3CCC4=CC(=O)CC[C@]4(C)C3[C@@H](O)C[C@@]21C` (some centres undefined), the Potency entry is “inactive”.

`C[C@H]1[C@H]2CC[C@H]3[C@@H]4CC=C5C[C@@H](N(C)C)CC[C@]5(C)[C@H]4CC[C@]23CN1C`: the Potency result was “inactive”. Still for that read-out and setting: the value for `C[C@]12CCC(=O)C=C1CC[C@@H]1[C@@H]2CC[C@@]2(C)[C@H]1CC[C@]2(O)C(=O)CO` was “inactive”; that for `CCOC(=O)OCC/C(SC(=O)OCC)=C(\C)N(C=O)Cc1cnc(C)nc1N` was “inactive”. Take `C(=C\c1ccccc1)/CN1CCN(C(c2ccccc2)c2ccccc2)CC1`: the Potency entry was “inactive”.

These data come from PubChem BioAssay (NCATS).
